One experiment deals with Albumin (Bos taurus) (UniProt P02769). Briefly: compounds binding labelled BSA control protein – biochemical, small-molecule microarray, Alexa647 label, 635/667 nm fluorescence, artefact control for SMM control protein annotation, profiling panel (AID 1118).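 Note: score merges 667 nm emission intensity and signal-to-noise per printed compound spot.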 The conditions noted are these: BSA-A647 binding, fluorescence 635 nm, higher = more signal.
Experiment [1] in a line: probe aXIP binding to arrayed compounds – biochemical, NeuroSMM set, 635/667 nm fluorescence, primary screen (AID 1119).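 Note: probe is the protein aXip251-270 applied at 1 µg/mL to compound-printed slides; binding of probe to printed compounds measured as 667 nm fluorescence plus signal to noise.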 The note with it: small-molecule microarray, higher = more signal, called active from +8 up or from −8 down.
A short description of experiment [2]: probe aNOTCH3 binding on compound microarray – biochemical, small-molecule microarray, 635/667 nm fluorescence, primary screen (AID 1120).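 Note: probe is a biotin-tagged antibody raised against NOTCH3 rather than NOTCH3 protein; score merges spot fluorescence near 667 nm with spot signal to noise.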 The conditions noted are these: higher = more signal.
Experiment [3] in a line: probe aNOTCH2 binding on compound microarray – biochemical, small-molecule microarray, 635/667 nm fluorescence, primary screen (AID 1121).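 Note: score merges feature fluorescence read at 667 nm with its signal to noise.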 The conditions noted are these: higher = more signal.
The target in experiment [4] is Carbonic anhydrase 2 (Homo sapiens) (UniProt P00918). Briefly: compounds binding carbonic anhydrase 2 – biochemical, small-molecule microarray, Alexa647-labelled CAII, profiling panel (AID 1122). The conditions noted are these: CAII-A647 binding fluorescence, higher = more signal.
The nature of experiment [5]: COS7 lysate on small-molecule microarray, probe aHis, 635 nm (AID 1123).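 Note: z-score combines 667nm fluorescence intensity with signal-to-noise per printed compound spot.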 The conditions noted are these: COS7 cell lysate, fluorescence, higher = more signal.
The nature of experiment [6]: probe aLAP1 signal on lysate-treated microarray – cell lysate, small-molecule microarray, COS7 lysate, primary screen (AID 1124).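 Note: lysate comes from COS7 cells expressing LAP1 and is applied at 0.3 µg/mL; score merges spot fluorescence near 667 nm with signal-to-noise over triplicate slides.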 The note with it: probe aLAP1, fluorescence, higher = more signal.
For another experiment, the system named is Sam68 (KHDRBS1). Briefly: compounds binding KHDRBS1 protein – biochemical, small-molecule microarray, 635 nm fluorescence, primary screen (AID 1125).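 Note: score merges 667 nm channel intensity with signal to noise over triplicate slides.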 The note with it: higher = more signal.
The test system of experiment [7] is Chordin-like protein 2 (CHRDL2). Briefly: compounds binding chordin-like 2 – biochemical, small-molecule microarray, 635 nm fluorescence, primary screen (AID 1126).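 Note: printed compound slides probed with Chrdl2 protein at 4 µg/mL for 1 h at 4 C; score merges 667 nm emission intensity with signal to noise over three replicate slides.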 The note with it: fluorescence 635 nm, higher = more signal.
In experiment [8] the target is Concanavalin-A (Canavalia ensiformis) (UniProt P02866). Put plainly: compounds binding concanavalin A lectin – biochemical, small-molecule microarray, Alexa647 label, 635 nm, artefact control for SMM control protein annotation, primary screen (AID 1127).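 Note: z combines 667 nm emission intensity with signal-to-noise across three replicate slides.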 The note with it: ConA-A647 binding fluorescence, higher = more signal.
Concanavalin-A (Canavalia ensiformis), sequence (P02866 whole entry, looked up): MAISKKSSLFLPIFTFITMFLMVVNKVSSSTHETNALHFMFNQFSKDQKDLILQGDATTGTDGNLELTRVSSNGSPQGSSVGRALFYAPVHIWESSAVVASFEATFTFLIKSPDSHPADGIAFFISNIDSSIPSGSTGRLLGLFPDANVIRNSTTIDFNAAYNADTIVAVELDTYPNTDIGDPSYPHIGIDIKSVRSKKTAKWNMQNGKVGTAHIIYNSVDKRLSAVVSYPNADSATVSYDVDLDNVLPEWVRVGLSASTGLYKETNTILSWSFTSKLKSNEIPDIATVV
Experiment [9] in a line: compounds binding Alexa647 anti-His antibody – biochemical, small-molecule microarray, 635 nm fluorescence, artefact control for SMM control protein annotation, primary screen (AID 1128).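 Note: score merges feature fluorescence with signal-to-noise for each printed compound spot.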 The note with it: higher = more signal.
The subject of experiment [10] is Human papillomavirus type 1a E7 protein (residues 1-88). Briefly: HPV1a E7 small-molecule binders, primary screen, biochemical, small-molecule microarray, residues 1-88, 635 nm (AID 1129). The conditions noted are these: small-molecule microarray binding, fluorescence 635 nm; higher = more signal.
Experiment [11] concerns the target Focal adhesion kinase 1 (Homo sapiens) (UniProt Q05397). Briefly: PTK2 protein binding on printed compound slides – biochemical, small-molecule microarray, 635/667 nm fluorescence, BSA, DTT, primary screen (AID 1130).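 Note: composite of spot emission at 667 nm and signal to noise over triplicate slides.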 The note with it: 635 nm fluorescence, higher = more signal.
Experiment [12] relates to Fibrinogen (Alexa647-labelled). Put plainly: Alexa647-fibrinogen binding to printed small molecules – biochemical, small-molecule microarray, 635/667 nm fluorescence, artefact control for SMM control-protein annotation, profiling panel (AID 1131).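 Note: z-score merges 667 nm fluorescence with per-spot signal-to-noise over triplicate slides.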 The conditions noted are these: fibrinogen-A647 binding fluorescence, higher = more signal.
For experiment [13], the target named is Follistatin (Homo sapiens) (UniProt P19883). Put plainly: FST protein binding to printed compounds – biochemical, small-molecule microarray, 635/667 nm fluorescence, primary screen (AID 1132). The conditions noted are these: 635 nm fluorescence, higher = more signal.
Follistatin (Homo sapiens), sequence (P19883 whole entry, looked up): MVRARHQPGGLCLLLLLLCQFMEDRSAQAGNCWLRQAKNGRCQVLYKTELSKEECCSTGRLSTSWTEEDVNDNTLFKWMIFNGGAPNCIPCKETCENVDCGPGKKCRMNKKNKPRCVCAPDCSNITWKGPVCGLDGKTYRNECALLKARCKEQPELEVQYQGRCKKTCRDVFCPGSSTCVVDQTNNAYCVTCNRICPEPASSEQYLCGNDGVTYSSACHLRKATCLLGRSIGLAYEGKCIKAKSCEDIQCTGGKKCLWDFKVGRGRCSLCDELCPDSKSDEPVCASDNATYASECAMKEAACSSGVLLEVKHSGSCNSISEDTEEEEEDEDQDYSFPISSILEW
Experiment [14] deals with Fibroblast growth factor 2 (Homo sapiens) (UniProt P09038). Briefly: basic fibroblast growth factor binding to printed compounds – biochemical, small-molecule microarray, 635/667 nm fluorescence, primary screen (AID 1133). The conditions noted are these: FGF2, fluorescence 635/667, higher = more signal.
Fibroblast growth factor 2 (Homo sapiens), sequence (P09038 whole entry, looked up): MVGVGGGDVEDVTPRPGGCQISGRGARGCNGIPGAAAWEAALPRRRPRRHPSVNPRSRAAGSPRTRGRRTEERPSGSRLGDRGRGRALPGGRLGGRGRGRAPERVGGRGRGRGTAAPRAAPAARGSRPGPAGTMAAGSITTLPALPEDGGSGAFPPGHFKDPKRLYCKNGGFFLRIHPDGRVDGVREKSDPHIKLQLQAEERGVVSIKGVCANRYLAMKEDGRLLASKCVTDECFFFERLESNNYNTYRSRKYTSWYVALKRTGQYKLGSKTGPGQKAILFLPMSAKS
A short description of experiment [15]: JC-1 mitochondrial potential readout, lung cancer cells – cell-based, A549, JC-1 fluorescence, basal, 24 h, 100 nL, profiling panel (AID 1138).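 Note: A549 lung adenocarcinoma cells under basal conditions with no added stimulus; test concentration not given here.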 The note with it: higher = more signal.
For another experiment, the system named is Lefty1. Put plainly: Lefty1 protein binding to printed compounds – biochemical, small-molecule microarray, 635/667 nm fluorescence, primary screen (AID 1139). The conditions noted are these: fluorescence 635/667, higher = more signal.
Experiment [16] deals with wheat germ agglutinin (Triticum aestivum), Alexa647-labelled. Briefly: Alexa647-WGA lectin binding to printed small molecules – biochemical, small-molecule microarray, 635/667 nm fluorescence, artefact control for SMM control-protein annotation, profiling panel (AID 1140).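 Note: score merges 667 nm feature emission with signal to noise over triplicate slides.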 The note with it: WGA-A647 binding, 635 nm fluorescence, higher = more signal.
Experiment [17] concerns the target Luciferin 4-monooxygenase (Photinus pyralis) (UniProt P08659). Put plainly: inhibition of purified Photinus pyralis luciferase – biochemical, luminescence, purified enzyme, 2006 set, primary screen (AID 1141).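 Note: cell-free assay with purified firefly luciferase at 100 ng per well in PBS; test concentration not given here.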 The note with it: purified firefly luciferase, SteadyGlo luminescence, 30 min; higher = more signal, called active from +8 up or from −8 down.

Structures are written as SMILES. The source made the active and inactive calls.

Luciferin 4-monooxygenase (Photinus pyralis), sequence (P08659 whole entry, looked up): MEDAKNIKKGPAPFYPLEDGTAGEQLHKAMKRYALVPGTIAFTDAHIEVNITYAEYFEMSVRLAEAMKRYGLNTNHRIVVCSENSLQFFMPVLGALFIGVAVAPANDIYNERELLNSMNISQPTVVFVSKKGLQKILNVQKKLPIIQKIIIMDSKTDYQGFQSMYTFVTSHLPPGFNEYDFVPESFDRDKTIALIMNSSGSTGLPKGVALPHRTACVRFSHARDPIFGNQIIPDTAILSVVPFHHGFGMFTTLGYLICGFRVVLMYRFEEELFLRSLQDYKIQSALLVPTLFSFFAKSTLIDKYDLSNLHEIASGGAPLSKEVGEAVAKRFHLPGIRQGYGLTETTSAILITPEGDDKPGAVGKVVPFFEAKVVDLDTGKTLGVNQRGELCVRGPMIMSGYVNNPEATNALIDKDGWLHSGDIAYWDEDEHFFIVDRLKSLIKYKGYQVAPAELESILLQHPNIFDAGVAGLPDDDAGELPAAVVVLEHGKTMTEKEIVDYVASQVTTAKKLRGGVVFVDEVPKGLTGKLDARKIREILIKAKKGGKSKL
Albumin (Bos taurus), sequence (P02769 whole entry, looked up): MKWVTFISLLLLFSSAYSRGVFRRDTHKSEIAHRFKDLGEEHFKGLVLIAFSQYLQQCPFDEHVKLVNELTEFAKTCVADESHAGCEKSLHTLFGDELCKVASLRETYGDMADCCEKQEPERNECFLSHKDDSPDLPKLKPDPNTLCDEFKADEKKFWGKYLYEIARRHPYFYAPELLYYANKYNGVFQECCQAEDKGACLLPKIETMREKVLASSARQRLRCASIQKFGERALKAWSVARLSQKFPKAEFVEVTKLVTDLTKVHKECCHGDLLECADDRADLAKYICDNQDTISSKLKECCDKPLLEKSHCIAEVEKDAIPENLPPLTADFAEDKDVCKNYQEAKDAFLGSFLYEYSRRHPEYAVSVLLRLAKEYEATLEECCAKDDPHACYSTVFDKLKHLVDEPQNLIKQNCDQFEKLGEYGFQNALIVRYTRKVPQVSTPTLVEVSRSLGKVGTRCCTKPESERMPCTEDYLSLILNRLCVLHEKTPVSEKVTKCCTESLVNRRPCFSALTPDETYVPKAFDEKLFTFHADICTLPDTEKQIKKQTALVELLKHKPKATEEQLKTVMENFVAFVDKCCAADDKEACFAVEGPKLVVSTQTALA
Focal adhesion kinase 1 (Homo sapiens), sequence (Q05397 whole entry, looked up): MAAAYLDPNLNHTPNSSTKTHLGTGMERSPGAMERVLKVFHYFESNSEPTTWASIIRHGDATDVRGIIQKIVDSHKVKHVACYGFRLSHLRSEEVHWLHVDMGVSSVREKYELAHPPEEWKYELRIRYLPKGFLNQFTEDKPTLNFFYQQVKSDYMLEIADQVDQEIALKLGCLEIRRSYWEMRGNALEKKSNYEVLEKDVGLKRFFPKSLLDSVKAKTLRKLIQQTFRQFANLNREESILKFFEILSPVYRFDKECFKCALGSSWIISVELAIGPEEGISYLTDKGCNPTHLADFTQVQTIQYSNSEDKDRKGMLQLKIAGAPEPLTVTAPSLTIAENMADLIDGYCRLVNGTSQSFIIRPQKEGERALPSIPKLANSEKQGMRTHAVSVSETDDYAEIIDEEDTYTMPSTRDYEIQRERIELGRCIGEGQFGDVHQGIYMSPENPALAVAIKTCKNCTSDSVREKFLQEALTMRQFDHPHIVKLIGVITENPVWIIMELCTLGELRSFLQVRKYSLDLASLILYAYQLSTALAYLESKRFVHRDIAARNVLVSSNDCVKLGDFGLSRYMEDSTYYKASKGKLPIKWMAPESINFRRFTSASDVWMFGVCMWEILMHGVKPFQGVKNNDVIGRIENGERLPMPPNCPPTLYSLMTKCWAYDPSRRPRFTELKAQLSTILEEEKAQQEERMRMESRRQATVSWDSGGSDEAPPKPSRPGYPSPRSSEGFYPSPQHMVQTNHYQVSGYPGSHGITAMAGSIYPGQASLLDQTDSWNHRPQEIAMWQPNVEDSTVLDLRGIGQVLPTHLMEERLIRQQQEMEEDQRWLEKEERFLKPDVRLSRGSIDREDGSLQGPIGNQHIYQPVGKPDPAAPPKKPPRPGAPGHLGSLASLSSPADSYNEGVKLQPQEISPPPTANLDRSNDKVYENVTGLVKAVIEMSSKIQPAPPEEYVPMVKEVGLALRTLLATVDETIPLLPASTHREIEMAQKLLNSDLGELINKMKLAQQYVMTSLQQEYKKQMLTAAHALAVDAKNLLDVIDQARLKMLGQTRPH

Take `NCCCCCNC(=O)[C@@H]1C[C@@H]2C(=O)N3CCC[C@H]3C(=O)N2[C@@H]1c1ccc(O)cc1`: the composite z-score was 0.539 with Albumin (Bos taurus); 0.0496 in experiment [2]; 0.0214 in experiment [3]; 0.442 in experiment [4]; 1.19 in [5]; 0.666 in [6]. The composite z-score in the experiment with Sam68 (KHDRBS1) turned out to be 0.776; in experiment [7] it was 0.466; in experiment [8], 0.893; in [9] it was 0.509; in experiment [10], 1.18; in experiment [11], 0.139. In addition, the composite z-score in [12] is 0.788; in experiment [13], 1.17; in experiment [14], 0.428; in the experiment with Lefty1, 1.08; in [16], 0.955. The composite Z-score in experiment [1] is -0.213 (inactive). For the same molecule, the z-score in experiment [15] is 0.375; in experiment [17], -0.444 (inactive).
Consider `[N-]=[N+]=NCc1ccccc1[C@H]1OC(c2ccc(OCCCO)cc2)=N[C@@]1(CCS(=O)(=O)c1ccccc1)C(=O)NCc1ccccc1`, for which the composite z-score in the experiment with Albumin (Bos taurus) came out at 0.852; in [2] it was 0.281; in experiment [3], 0.0323; in experiment [4] it was 0.435; in experiment [5], 1.6; in [6], 0.0714. In addition, the composite z-score in the experiment with Sam68 (KHDRBS1) turned out to be 1.24; in experiment [7], 0.187; in [8], 1.13; in experiment [9], 1.41; in [10], 1.2; in experiment [11], 0.13. For the same molecule, the composite z-score in experiment [12] was 0.941; in [13] it was 1.36; in [14], 0.623; in the experiment with Lefty1, 0.189; in experiment [16] it was 0.703. Also, the composite Z-score in [1] was 0.421 (inactive). The figures for the z-score in experiment [15] and in experiment [17] were 0.453 and -1.41 (inactive), respectively.
As for `C=CCNC(=O)[C@H]1[C@@H]2C(=O)O[C@@H](c3ccccc3)[C@@H](c3ccccc3)N2[C@@H](c2ccc(OCCO)cc2)[C@]12C(=O)Nc1ccc(C#CCNC(N)=O)cc12`, the composite z-score with Albumin (Bos taurus) was 0.601; in experiment [2], 0.103; in experiment [3] it was -0.0624; in experiment [4] it was 0.587; in experiment [5], 0.261; in experiment [6], -0.113. For the same molecule, the composite z-score in the experiment with Sam68 (KHDRBS1) was 1.18; in experiment [7], -0.269; in experiment [8] it was 1.1; in experiment [9], -0.293; in experiment [10], 1.15; in experiment [11], 0.0494. The composite z-score in [12] worked out at 0.936; in experiment [13] it was 1.41; in experiment [14], 1.05; with Lefty1 it was 0.767; in [16], 0.912. Also, in [1], the composite Z-score is -0.262 (inactive). Further, the z-score in [15] is -0.837; in experiment [17], -0.0338 (inactive).
With `CN1C(=O)C2C=CC(C(O)c3cc(C(F)(F)F)cc(C(F)(F)F)c3)N(Nc3ccccc3)C2C1=O` (stereo not given), the composite z-score was 0.969 in the experiment with Albumin (Bos taurus); -0.149 in experiment [2]; -0.147 in [3]; 0.831 in experiment [4]; 2.96 in [5]; -0.23 in experiment [6]. The composite z-score is 0.891 in the experiment with Sam68 (KHDRBS1); -0.616 in experiment [7]; -0.0932 in experiment [8]; 0.581 in experiment [9]; 0.737 in [10]; 0.99 in [11]. For the same molecule, the composite z-score in experiment [12] was -0.35; in [13], -0.101; in experiment [14], -0.419; in the experiment with Lefty1, 0.302; in experiment [16], 0.225. In addition, in experiment [1], the composite Z-score was 0.309 (inactive). Moreover, the z-score is 0.587 in experiment [15] and 0.787 (inactive) in [17].
Regarding `CCCNC(=O)[C@@]1(C)c2ccccc2C(=O)N(Cc2ccccc2)[C@H]1c1ccc(CO)cc1`, the composite z-score with Albumin (Bos taurus) was 0.0799; in [2], -0.128; in experiment [3], 0.0313; in experiment [4], 0.71; in experiment [5] it was 2.68; in experiment [6], 0.931. Also, the composite z-score in the experiment on Sam68 (KHDRBS1) is 0.526; in experiment [7], -1.13; in [8], 0.657; in experiment [9] it was 1.8; in experiment [10], 0.0323; in experiment [11] it was 1.28. For the same molecule, the composite z-score in experiment [12] is -0.872; in experiment [13] it was -0.571; in [14], -0.258; with Lefty1 it was -0.975; in experiment [16], -0.231. Also, the composite Z-score in experiment [1] is 2.55 (inactive). Moreover, the z-score was 1.03 in experiment [15] and -1.18 (inactive) in [17].
Consider `CCOC(=O)C1=CC[C@@H](c2ccccc2)N(S(=O)(=O)c2ccc(C)cc2)[C@H]1c1cccc(OC)c1`, for which the composite z-score with Albumin (Bos taurus) amounted to 0.909; in [2], 0.199; in [3], 0.137; in [4], 0.422; in experiment [5], 0.899; in [6] it was 0.0214. Besides, the composite z-score with Sam68 (KHDRBS1) is 1.06; in experiment [7], -0.0412; in experiment [8], 0.913; in [9], 0.741; in [10] it was 1.15; in [11], -0.0106. The composite z-score in [12] was 0.669; in experiment [13], 0.76; in experiment [14], 0.356; with Lefty1 it was -0.245; in experiment [16] it was 0.773. For the same molecule, the composite Z-score in [1] was 1.15 (inactive). In addition, the z-score in [15] is 1.96; in [17], 1.56 (inactive).
Consider `CCOC(=O)C1=C[C@@H](c2ccccc2)N(S(=O)(=O)c2ccc(C)cc2)[C@H]1c1ccccc1`, for which the composite z-score in the experiment with Albumin (Bos taurus) was 0.612; in experiment [2], 0.0636; in [3] it was -0.022; in experiment [4] it was 0.0593; in experiment [5], -0.136; in experiment [6] it was 0.326. Besides, the composite z-score turned out to be 0.582 with Sam68 (KHDRBS1); 0.512 in experiment [7]; 0.759 in experiment [8]; 0.421 in experiment [9]; 0.574 in experiment [10]; 0.681 in [11]. The composite z-score is -0.276 in [12]; 0.379 in experiment [13]; 0.466 in experiment [14]; 0.543 in the experiment on Lefty1; 0.197 in experiment [16]. In addition, the composite Z-score in experiment [1] was 0.185 (inactive). Moreover, the z-score is 1.47 in experiment [15] and 1.94 (inactive) in experiment [17].
In the case of `O=C1O[C@H](c2ccccc2)[C@H](c2ccccc2)N2[C@H]1[C@@H](C(=O)N1CCCCCCC1)[C@]1(C(=O)Nc3ccc(C#CC4(O)CCCCCC4)cc31)[C@H]2c1ccc(O)cc1`, the composite z-score is -0.0339 with Albumin (Bos taurus); 1.77 in experiment [2]; 0.956 in [3]; 0.705 in experiment [4]; 3.64 in [5]; 1.42 in experiment [6]. The composite z-score was 1.29 in the experiment on Sam68 (KHDRBS1); 1.39 in experiment [7]; 1.07 in experiment [8]; 0.821 in experiment [9]; 1.22 in [10]; 1.75 in experiment [11]. Also, the composite z-score turned out to be 0.545 in experiment [12]; 1.4 in [13]; 1.37 in experiment [14]; 1.27 in the experiment with Lefty1; 0.757 in [16]. The composite Z-score in experiment [1] is 5.24 (inactive). Besides, the z-score in experiment [15] was 0.706; in [17], -0.0026 (inactive).

Values taken from PubChem BioAssay.
